The sequences below were run against KRI1 (assay: pooled miR-30 sensor sort-seq; sequence = guide strand). Conditions: shRNA.
Also: reference of the scale not given here.

In order of rising sensor-assay potency score (higher = more potent):
1. TTGAGCTCTTCCTGCTTCTTTG  -1.32
2. TTACTTTCCGCAGCTTCTCCAG  -1.11
3. TTCCTCCACATAACTTTGCGAC  -0.99
4. TTTGTAAAAGTCCCGCTCCTGC  -0.976
5. TACAGGGGCTTCCTCTTCCTGT  -0.817
6. TTCTTCAACAAGGAGAGCGTTT  -0.767
7. TACTTTCCGCAGCTTCTCCAGC  -0.735
8. TAACCTTCCTCTCGTAGTCCTT  -0.514

The sequences below were run against KRT2 in the same assay as above. Conditions: shRNA.

In order of rising sensor-assay potency score (higher = more potent):
1. TTTTGATCTGCTCACGCTCTTG  -1.42
2. TTCTGCAGTGAGCCCATCCAGA  -1.13
3. TTTCAGAAACTCAATTTCCTGG  -0.272
4. TTGGTGTCAGTGACACTCTGAT  -0.228
5. TTGGACTGCAACTCCACCTTTA  -0.149
6. TTGATCTCCGGCTTCCACCAGA  -0.146
7. TACACTGCTTCTTCACATGTGC  0.0185
8. TTCACATTCTGGATCTCTGGGT  0.038
9. TATCTTGATCTCTTTCAGGCTG  0.155
10. TTGCACATTCTTACACTGCTTC  0.204
11. TAAACCTCCAACACCACCAGGG  0.275
12. TTTGATGAAATGGTGCTGCTTG  0.566

What follows are sequences tested against KRT33B in the same assay as above. Conditions: shRNA.

In order of rising sensor-assay potency score (higher = more potent):
1. TTGTCAGAGAGGCAGAACTGGC  -1.76
2. TGGTTCTGAAGTCATCTGCAGC  -1.53
3. TAGGACTGCAGCTGCTCCGAGC  -1.39
4. ATACTGATTCCTGGTCTCGTTC  -1.38
5. ATTGTCGATCTGCACCACCAGC  -1.36
6. TTCTCAGACTTGCTGCACAGGA  -1.16
7. TCCGTCTGGTACTTGGTTCTGA  -0.6
8. TCGATCTGCACCACCAGCCTGG  -0.584
9. TTGTCGATCTGCACCACCAGCC  -0.512
10. TTCTGAAGTCATCTGCAGCCAG  -0.402
11. TTTTCACATGCATTGGTGGTGG  0.0181
12. TTTTCCAGAGAGTATCGCAGGT  0.0207
13. TTTCCAGAGAGTATCGCAGGTT  0.0223
14. TTGGTTCTGAAGTCATCTGCAG  0.243

These sequences were tested against KRT75 in the same assay as above. Conditions: shRNA.

In order of rising sensor-assay potency score (higher = more potent):
1. TTGTGCTTTGACCTCGGCGATG  -1.35
2. TTGACTCCAAACCTGTTGCTGG  -0.175
3. TATTGTGCTTTGACCTCGGCGA  -0.108
4. TTGCAAGCTGGAACACTGCTTC  0.132
5. TTAATTTCATCTTCGTACCTGA  0.609
6. TTTCACATGTGTAACAGACGGG  0.696

From the OligoGym collection
